# In PubChem BioAssay (Tox21):
# Values without a mark were called inactive. Results filed as inconclusive are left out. Entries that show only a call come without a potency. Calls of active or inactive are those of the source. Unless noted, the call rests on the fitted dose curve.
# What was measured:
# [1] = Nuclear factor erythroid 2-related factor 2/antioxidant responsive element (Nrf2/ARE) small molecule agonists: luciferase reporter gene qHTS assay in human keratinocytes (AID 1919969); further: nearly all actives have a fitted effect of over 35% in size; further: potency means the concentration at half of the fitted maximal effect
# [2] = molecular target: Gonadotropin-releasing hormone receptor (Homo sapiens) (UniProt P30968); experiment: Human gonadotropin-releasing hormone receptor (GnRHR) small molecule agonists, calcium flux assay in GnRHR-HEK293 cells (AID 1920063); further: nearly all actives have a fitted effect of over 35% in size; further: potency means the concentration at half of the fitted maximal effect
# Sequence of Gonadotropin-releasing hormone receptor (Homo sapiens) (P30968 whole entry, looked up): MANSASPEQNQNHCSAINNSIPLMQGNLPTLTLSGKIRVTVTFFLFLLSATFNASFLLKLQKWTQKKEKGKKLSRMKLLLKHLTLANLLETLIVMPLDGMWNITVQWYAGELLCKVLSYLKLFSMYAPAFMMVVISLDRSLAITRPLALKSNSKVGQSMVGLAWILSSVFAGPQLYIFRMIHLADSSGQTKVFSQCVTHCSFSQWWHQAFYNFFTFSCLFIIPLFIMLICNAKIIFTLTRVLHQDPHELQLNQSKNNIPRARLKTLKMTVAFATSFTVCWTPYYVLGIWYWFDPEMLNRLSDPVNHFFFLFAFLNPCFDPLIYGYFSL
# In short: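 Stable human GnRHR HEK293 line. 18 h plating, then calcium dye for 1 h at 37 C. Agonist-mode compound addition from DMSO stocks; fluorescence monitored 3 min.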
# [3] = molecular target: KiSS-1 receptor (Homo sapiens) (UniProt Q969F8); experiment: Human kisspeptin (KISS1R) small molecule agonists, calcium flux assay in KISS1R-HEK293 cells (AID 1920064; active means well fitted activation curve with a large enough effect in the repeat runs; further: potency means the concentration at half of the fitted maximal effect)
# Sequence of KiSS-1 receptor (Homo sapiens) (Q969F8 whole entry, looked up): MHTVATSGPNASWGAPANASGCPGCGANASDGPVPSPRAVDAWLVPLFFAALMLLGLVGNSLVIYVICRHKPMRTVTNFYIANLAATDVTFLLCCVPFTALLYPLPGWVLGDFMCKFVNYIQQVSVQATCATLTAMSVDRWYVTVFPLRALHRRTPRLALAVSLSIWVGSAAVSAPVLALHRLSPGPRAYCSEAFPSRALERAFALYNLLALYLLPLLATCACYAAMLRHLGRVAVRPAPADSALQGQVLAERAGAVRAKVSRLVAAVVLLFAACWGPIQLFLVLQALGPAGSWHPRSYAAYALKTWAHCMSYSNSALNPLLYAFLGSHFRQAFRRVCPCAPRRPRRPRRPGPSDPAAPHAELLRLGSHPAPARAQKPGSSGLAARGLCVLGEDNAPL
# In short: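 After overnight (18 h) culture at 37 C/5% CO2, human KISS1R-HEK293 cells received calcium dye for 1 h, then test compound; emission at 540 nm (excitation 480 nm) was tracked for 3 min.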
# [4] = G protein-coupled receptor (GPCR) small molecule agonists, calcium flux assay: HEK293 wild type cell line counter screen (AID 1920065); further: potency means the concentration at half of the fitted maximal effect
# In short: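 Following 18 h incubation at 37 C/5% CO2, plates got calcium dye for 1 h; compounds, ATP or DMSO were then pinned in and fluorescence followed kinetically (480/540 nm).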
# [5] = p53 small molecule agonists, cell-based qHTS assay with human liver microsomes (AID 1963577)
# In short: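 Cells carrying a p53-responsive bla reporter were rested 5 h (37 C, 5% CO2) before compound transfer. Human liver microsomes plus NADPH, 0.5 mg/mL final apiece, supplied metabolism during the 16 h 37 C exposure.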
# [6] = p53 small molecule agonists, cell-based qHTS assay with rat liver microsomes (AID 1963578)
# In short: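 Fluorescence from a beta-lactamase reporter under a p53 response element was measured after cells had been incubated 16 h at 37 C with test compound and rat liver microsomes plus NADPH (0.5 mg/mL final each).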
# [7] = p53 small molecule agonists, cell-based qHTS assay with human liver microsomes: qHTS cell viability counter screen (AID 1963579); further: nearly all actives have a fitted effect of over 45% in size; further: potency means the concentration at half of the fitted maximal effect
# In short: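 Seed p53RE-bla cells at 4,000 per well; incubate 5 h at 37 C; add compound, human liver microsomes and NADPH; incubate 16 h at 37 C; add CellTiter-Glo; after 30 min at room temperature, read luminescence.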
# [8] = p53 small molecule agonists, cell-based qHTS assay with rat liver microsomes: qHTS cell viability counter screen (AID 1963580); further: nearly all actives have a fitted effect of over 45% in size; further: potency means the concentration at half of the fitted maximal effect
# In short: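 Cytotoxicity counter screen: intracellular ATP read by CellTiter-Glo luminescence in the p53 reporter wells. HCT-116 p53RE-bla cells were treated for 16 h at 37 C alongside rat liver microsomes and NADPH, each 0.5 mg/mL final.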
# [9] = p53 small molecule agonists, cell-based qHTS assay: qHTS cell viability counter screen (AID 1963581); further: nearly all actives have a fitted effect of over 45% in size; further: potency means the concentration at half of the fitted maximal effect
# In short: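 qHTS counter screen: 16 h compound exposure at 37 C of p53RE-bla HCT-116 cells (4,000 per well, seeded 5 h prior), cell viability by ATP luminescence.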
# [10] = molecular target: 5-hydroxytryptamine receptor 2A (Homo sapiens) (UniProt P28223); experiment: 5-hydroxytryptamine receptor 2A (HTR2A) small molecule agonists, cell-based qHTS assay (AID 1963587); further: nearly all actives have a fitted effect of over 30% in size
# Sequence of 5-hydroxytryptamine receptor 2A (Homo sapiens) (P28223 whole entry, looked up): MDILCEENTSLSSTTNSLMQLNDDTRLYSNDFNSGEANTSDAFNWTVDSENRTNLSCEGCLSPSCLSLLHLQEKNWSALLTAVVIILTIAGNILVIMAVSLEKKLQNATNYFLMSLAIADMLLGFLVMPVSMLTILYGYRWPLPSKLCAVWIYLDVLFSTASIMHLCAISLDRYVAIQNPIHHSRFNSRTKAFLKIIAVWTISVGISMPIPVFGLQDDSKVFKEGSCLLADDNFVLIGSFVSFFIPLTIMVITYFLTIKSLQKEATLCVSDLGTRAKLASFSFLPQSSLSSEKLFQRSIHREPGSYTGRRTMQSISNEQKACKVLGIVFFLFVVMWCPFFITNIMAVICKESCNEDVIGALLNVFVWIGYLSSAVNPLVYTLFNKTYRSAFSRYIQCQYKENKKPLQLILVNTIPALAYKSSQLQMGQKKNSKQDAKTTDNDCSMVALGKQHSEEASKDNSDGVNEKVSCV
# In short: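 Kinetic calcium-flux fluorescence (2 min, 1 sec intervals) after compound addition in agonist mode. HTR2A-CHO cells were cultured 18 h, then dye-loaded 1 h at 37 C.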
# [11] = molecular target: Muscarinic acetylcholine receptor M1 (Homo sapiens) (UniProt P11229); experiment: Cholinergic receptor muscarinic 1 (CHRM1) small molecule agonists, cell-based qHTS assay (AID 1963589); further: nearly all actives have a fitted effect of over 35% in size
# Sequence of Muscarinic acetylcholine receptor M1 (Homo sapiens) (P11229 whole entry, looked up): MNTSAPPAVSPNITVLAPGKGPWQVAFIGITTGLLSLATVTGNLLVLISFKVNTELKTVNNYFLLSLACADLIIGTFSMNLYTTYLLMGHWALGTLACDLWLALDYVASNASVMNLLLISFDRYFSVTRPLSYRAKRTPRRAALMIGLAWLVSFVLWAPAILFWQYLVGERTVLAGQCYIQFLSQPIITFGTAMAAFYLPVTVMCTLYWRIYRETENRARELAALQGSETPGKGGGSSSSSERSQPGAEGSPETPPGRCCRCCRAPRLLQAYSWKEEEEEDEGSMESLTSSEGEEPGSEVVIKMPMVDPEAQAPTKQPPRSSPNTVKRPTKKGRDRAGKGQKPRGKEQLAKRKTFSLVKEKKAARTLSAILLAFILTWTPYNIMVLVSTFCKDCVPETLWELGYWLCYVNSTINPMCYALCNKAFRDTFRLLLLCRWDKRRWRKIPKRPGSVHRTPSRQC
# In short: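 Kinetic fluorescence (1 s intervals) of calcium-sensitive dye in human M1 CHO cells after compound addition; cells pre-incubated 18 h at 37 C/5% CO2 and dye-loaded 1 h.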
# [12] = cAMP Responsive Elements (CRE) small molecule agonists, cell-based qHTS assay (AID 1963590)
# In short: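 Test agents in DMSO were incubated 3 h at 37 C/5% CO2 with CRE-bla HEK 293T cells seeded 18 h earlier; LiveBLAzer B/G FRET substrate was added and read after 2 h at room temperature.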
# [13] = molecular target: Beta-2 adrenergic receptor (Homo sapiens) (UniProt P07550); experiment: Adrenergic beta2 receptor (ADRB2) small molecule antagonists, cell-based qHTS assay (AID 1963592); further: nearly all actives have a fitted effect of over 50% in size; further: potency means the concentration at half of the fitted maximal effect
# Sequence of Beta-2 adrenergic receptor (Homo sapiens) (P07550 whole entry, looked up): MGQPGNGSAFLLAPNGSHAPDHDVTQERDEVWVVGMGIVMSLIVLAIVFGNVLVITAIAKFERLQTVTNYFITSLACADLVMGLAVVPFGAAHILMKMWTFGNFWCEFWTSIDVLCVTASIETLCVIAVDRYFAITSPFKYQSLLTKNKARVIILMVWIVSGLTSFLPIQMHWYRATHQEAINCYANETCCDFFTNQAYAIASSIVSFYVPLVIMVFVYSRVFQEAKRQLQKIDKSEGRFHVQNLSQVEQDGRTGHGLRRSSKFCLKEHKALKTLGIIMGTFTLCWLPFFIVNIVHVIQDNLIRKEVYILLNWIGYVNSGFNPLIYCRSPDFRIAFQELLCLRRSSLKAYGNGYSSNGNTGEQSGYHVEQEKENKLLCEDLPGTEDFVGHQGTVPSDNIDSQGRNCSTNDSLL
# In short: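 Assay format: CHO-ADRB2 cells, 18-20hr seeding at 37C/5% CO2, then compound plus 1nM isoproterenol agonist mix for 0.5hr RT. Homogeneous time-resolved fluorescence cAMP detection after 1hr, expressed as 665/615 nm ratio.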
# [14] = molecular target: Beta-2 adrenergic receptor (Homo sapiens) (UniProt P07550); experiment: Adrenergic beta2 receptor (ADRB2) small molecule agonists, cell-based qHTS assay (AID 1963593);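 further: CHO cells stably overexpressing human ADRB2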
# In short: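 CHO cells stably over-expressing ADRB2 were plated overnight at 37C, then dosed with compounds plus a stimulation mix containing 100uM IBMX and 25uM Ro-20-1724 for 0.5hr at room temperature. cAMP was measured by HTRF competition, 1hr.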
# [15] = molecular target: D(2) dopamine receptor (Homo sapiens) (UniProt P14416); experiment: Dopamine D2 receptor (DRD2) small molecule agonists, cell-based qHTS assay (AID 1963594); further: nearly all actives have a fitted effect of over 35% in size
# Sequence of D(2) dopamine receptor (Homo sapiens) (P14416 whole entry, looked up): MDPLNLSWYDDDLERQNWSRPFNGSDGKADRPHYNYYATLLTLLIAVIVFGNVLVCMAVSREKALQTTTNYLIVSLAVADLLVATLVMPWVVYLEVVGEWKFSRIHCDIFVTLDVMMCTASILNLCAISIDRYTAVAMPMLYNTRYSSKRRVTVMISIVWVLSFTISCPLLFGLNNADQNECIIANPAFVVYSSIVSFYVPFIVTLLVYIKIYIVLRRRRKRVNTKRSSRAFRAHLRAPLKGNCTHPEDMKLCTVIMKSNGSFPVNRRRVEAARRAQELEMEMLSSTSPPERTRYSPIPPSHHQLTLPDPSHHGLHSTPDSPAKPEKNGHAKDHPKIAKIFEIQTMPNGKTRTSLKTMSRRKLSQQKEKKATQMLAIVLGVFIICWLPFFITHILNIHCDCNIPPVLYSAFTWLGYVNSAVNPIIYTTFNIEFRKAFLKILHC
# In short: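 cAMP accumulation in DRD2-HEK293 cells measured by HTRF after 1 h detection; compounds added 10 min before NKH477 (200nM […]) forskolin-analogue stimulation, 30 min at room temperature, with Ro20-1724 present at 0.1 mM final.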
# [16] = molecular target: D(2) dopamine receptor (Homo sapiens) (UniProt P14416); experiment: Dopamine D2 receptor (DRD2) small molecule antagonists, cell-based qHTS assay (AID 1963595; active means well fitted inhibition curve with a large enough effect in the signal ratio in the repeat runs, with a control signal flat; the % refers to the signal ratio; further: potency means the concentration at half of the fitted maximal effect)
# In short: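 DRD2-HEK293; 0.1 mM Ro20-1724; cpd 10 min RT; NKH477 200 nM + quinpirole 12 nM, 30 min RT; HTRF cAMP (cAMP-d2/anti-cAMP cryptate), 665/620 nm ratio after 1 h.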
# [17] = molecular target: Muscarinic acetylcholine receptor M1 (Homo sapiens) (UniProt P11229); experiment: Cholinergic receptor muscarinic 1 (CHRM1) small molecule antagonists, cell-based qHTS assay (AID 1963588); further: nearly all actives have a fitted effect of over 40% in size; further: potency means the concentration at half of the fitted maximal effect
# In short: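 Compounds were tested at 15 concentrations in three independent runs. Dye-loaded CHRM1-CHO cells were exposed 5 min at room temperature before stimulation by acetylcholine added at 50nM. Intracellular calcium was read kinetically on FDSS for 3 min.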
# [18] = cAMP Responsive Elements (CRE) small molecule antagonists, cell-based qHTS assay (AID 1963591; active means well fitted inhibition curve with a large enough effect in the signal ratio in the repeat runs, not every such curve was filed as active; the % refers to the signal ratio)
# In short: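 Reporter line CRE-bla HEK 293T in dialyzed-FBS DMEM; cells preincubated 18 h, treated 3 h with compound plus NKH477 (0.25 uM final); LiveBLAzer FRET, 2 h RT.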
# [19] = molecular target: 5-hydroxytryptamine receptor 2A (Homo sapiens) (UniProt P28223); experiment: 5-hydroxytryptamine receptor 2A (HTR2A) small molecule antagonists, cell-based qHTS assay (AID 1963586); further: nearly all actives have a fitted effect of over 45% in size; further: potency means the concentration at half of the fitted maximal effect
# In short: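 CHO cells stably expressing human HTR2A were plated for 18 h at 37 C, then loaded with calcium dye for 1 h. Compounds were preincubated 5 min at room temperature before DOI (4 nM solution) was added. Kinetic fluorescence was read for 3 min.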
SMILES,Potency [1],Potency [2],Potency [3],Potency [4],Potency [5],Potency [6],Potency [7],Potency [8],Potency [9],Potency [10],Potency [11],Potency [12],Potency [13],Potency [14],Potency [15],Potency [16],Potency [17],Potency [18],Potency [19]
c1ccc(-c2ccc(C(c3ccccc3)n3ccnc3)cc2)cc1 (stereo unspecified),29.8 µM (active),inactive,inactive,inactive,inactive,inactive,inactive,inactive,inactive,inactive,inactive,inactive,inactive,inactive,inactive,inactive,,,
O=C(Nc1ccc(S(=O)(=O)N2CCOCC2)cc1)c1cc(Cl)ccc1NS(=O)(=O)c1ccc(Cl)s1,inactive,inactive,inactive,inactive,inactive,inactive,inactive,inactive,inactive,,inactive,inactive,inactive,,inactive,inactive,inactive,inactive,
Nc1ccc(N)c2c1C(=O)c1ccccc1C2=O,inactive,inactive,inactive,inactive,inactive,inactive,inactive,inactive,inactive,,inactive,inactive,,,,,inactive,,
COc1ccc(-c2cc(=S)ss2)cc1,33.5 µM (active),inactive,inactive,inactive,inactive,inactive,inactive,inactive,inactive,inactive,inactive,inactive,inactive,,inactive,inactive,inactive,inactive,
Nc1ccn(C2CO[C@H](CO)O2)c(=O)n1 (stereo partly specified),inactive,4.25 µM (active),6.74 µM (active),16.9 µM (active),inactive,inactive,inactive,inactive,inactive,,,inactive,inactive,,inactive,inactive,,,
O=c1[nH]c2ccccc2n1CCCN1CCN(C(c2ccccc2)c2ccccc2)CC1,inactive,inactive,inactive,inactive,inactive,inactive,inactive,inactive,,inactive,inactive,,inactive,,inactive,,inactive,,0.0052 µM (active)
CCCCCCCCCCCCCCCCCC[N+](C)(C)Cc1ccccc1,inactive,inactive,inactive,inactive,inactive,inactive,46.2 µM (active),46.2 µM (active),20.6 µM (active),,inactive,,61.7 µM (active),,inactive,,0.19 µM (active),,inactive
CCc1cc(Cc2cc(CC)c(N)c(CC)c2)cc(CC)c1N,inactive,inactive,inactive,inactive,inactive,inactive,40.8 µM (active),,,inactive,inactive,inactive,,,,54.5 µM (active),inactive,inactive,inactive
